These results are taken from PubChem BioAssay (Tox21).

The structures appear in SMILES notation. Values joined by “and” are separate entries in the source; they are usually repeats but may differ in a detail not shown here. Identical values can stand only once. Values without a mark were called inactive. Records with an inconclusive call do not appear. Active and inactive are the calls of the source. Unless noted, calls come from the whole dose curve; as a rule, active = well fitted curve in the direction sought with a large enough effect in the repeat runs; inconclusive = weak or mixed curves; inactive = no such curve, though single readings can be large; an effect the other way counts as inactive or inconclusive. Starred links: 1 amine or outer side, 2 acyl side, 3 side chain; linkers in the order of their positions; H or OH if unused. Positions of bridges follow the written chain, without caps; N, C: chain ends. Non-standard residues stand in square brackets, D forms with d. Residues, ends and D or L forms follow the SMILES beside them. Chains are numbered I, II in the order given. Actinocin(9to1) = Cc1c2oc3c(C)ccc(C(=O)[*:1])c3nc-2c(C(=O)[*:2])c(N)c1=O; NMeV = CN[C@H](C(=O)O)C(C)C; Sar = CNCC(=O)O

Test [1] in a line: qHTS assay to identify small molecule agonists of H2AX (AID 1224845; active = well fitted activation curve with a large enough effect in the signal ratio in the repeat runs, not every such curve was filed as active; the % refers to the signal ratio; note: potency is the fitted concentration of half-maximal effect). The method, boiled down: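 Wild-type CHO-K1 cells plated overnight, then exposed 3 hr at 37C to compounds at 15 concentrations (0.76% DMSO). Lysed, then HTRF anti-pH2AX(S139)-cryptate/anti-H2AX-d2 detection after 24 hr at room temperature; emissions 665 and 620 nm.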
Test [2] can be described thus: qHTS assay to identify small molecule agonists of H2AX - cell viability counter screen (AID 1224847; calls by dose curve; note: nearly all actives have a fitted effect of over 30% in size; note: potency is the fitted concentration of half-maximal effect; for activity change, negative = cytotoxicity: top concentration of the series differs between compounds). The method, boiled down:
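After overnight plating of 1000 CHO-K1 cells per well, a 15-concentration compound series was applied for 3 hr at 37C. Luminescence from CellTiter-Glo, read following 30 min at room temperature, reflected cell viability.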

Test [3] in a line: qHTS RealTime-Glo MT Cell Viability Assay in HepG2 cells - 24 hour (AID 1224867). Note: nearly all actives have a fitted effect of over 50% in size. Note: potency is the fitted concentration of half-maximal effect. The method, boiled down: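 Real-time, nonlytic viability: 600 HepG2 cells/well mixed with NanoLuc enzyme plus prosubstrate; 5 h settle, compound (DMSO) added by pintool; luminescence monitored over 40 h at 37 C.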
A general note: In qHTS, concentration-response curves come from the screen itself.

Test [4] can be described thus: qHTS RealTime-Glo MT Cell Viability Assay in HEK293 cells - 32 hour (AID 1224868). For activity change, negative = cytotoxic: top concentration of the series differs between compounds. Note: nearly all actives have a fitted effect of over 50% in size. Note: potency is the fitted concentration of half-maximal effect. The method, boiled down:
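Cells + reagent dispensed (600 cells/well, HEK293) → 5 h at 37 C/5% CO2 → 23 nL compound in DMSO pinned → 40 h at 37 C → luminescence read at 0, 8, 16, 24, 32, 40 h.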

Test [5] is described as follows: A CellTox Green Cytotoxicity Assay to monitor cytotoxicity in HEK293 cells - 0 hour (AID 1224869). Note: nearly all actives have a fitted effect of over 50% in size. Note: potency is the fitted concentration of half-maximal effect. The method, boiled down: (§1)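 Fluorescence from a DNA-binding dye excluded by viable cells was measured repeatedly in the same HEK293 wells (600 cells/well) during continuous compound exposure at 37 C. Each assay gives one read point: 0, 8, 16, 24, 32 or 40 h.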
Test [6] can be described thus: qHTS RealTime-Glo MT Cell Viability Assay in HepG2 cells - 40 hour (AID 1224870). Note: nearly all actives have a fitted effect of over 50% in size. Note: potency is the fitted concentration of half-maximal effect. The method, boiled down: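 HepG2 cells mixed with RealTime-Glo MT reagents (NanoLuc plus cell-permeant prosubstrate) were seeded at 600 cells/well, incubated 5 h at 37 C/5% CO2, then pinned with compounds in DMSO; nonlytic luminescence tracked viability during 40 h treatment.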
A short description of test [7]: A CellTox Green Cytotoxicity Assay to monitor cytotoxicity in HEK293 cells - 40 hour (AID 1224871). Note: nearly all actives have a fitted effect of over 45% in size. Note: potency is the fitted concentration of half-maximal effect. The method, boiled down:
as §1

Test [8] in a line: qHTS assay to identify small molecule agonists of the hypoxia (HIF-1) signaling pathway (AID 1224846; active = well fitted activation curve with a large enough effect in the signal ratio in the repeat runs, not every such curve was filed as active; the % refers to the signal ratio). The method, boiled down:
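Compounds added to ME-180 cells carrying hypoxia-response-element beta-lactamase reporter (0.5% dialyzed FBS, 5 h preplating), 17 h at 37C; agonist activity detected by CCF4-AM B/G FRET read-out.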

A short description of test [9]: qHTS assay to identify small molecule antagonists of the estrogen related receptor (ERR) signaling pathway from Tox21 library (AID 1224848). Note: nearly all actives have a fitted effect of over 50% in size. Note: potency is the fitted concentration of half-maximal effect. The method, boiled down: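 Tox21 10K compounds in DMSO tested for ERR pathway antagonism in NTP's ERR cell line; 18 h, 37 C exposure; ONE-Glo luminescence.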
Test [10] in a line: qHTS assay to identify small molecule agonists of the estrogen related receptor (ERR) signaling pathway from Tox21 library (AID 1224849; calls by dose curve; note: nearly all actives have a fitted effect of over 15% in size). The note with it: ERR reporter cell line, ONE-Glo luciferase, 18 h. The method, boiled down: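 Luminescent agonist read-out (One-Glo, 30-minute room-temperature incubation) following 18-hour compound treatment at 37 C of the ERR cell line, which had been plated 6 hours before dosing.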
% is set by controls: 0 for no effect and ±100 for the full control effect.

Take `O=C1OC2(c3ccc(O)cc3Oc3cc(O)ccc32)c2ccccc21`: the Potency entry in test [1], in [2], in [3], in [4] and in test [6] was “inactive” throughout. Moreover, the Potency in [5] was 1.74 µM (active) and 848 nM (active); in test [7], 692 nM (active) and 1.2 µM (active).

Take `c1ccc2n[nH]nc2c1`: the Potency result in test [1], in [2], in [3], in [4], in [5] and in test [6] was “inactive” each time. The Potency entry in test [7] is “inactive”.

Consider `Cc1c2oc3c(C)ccc(C(=O)N[C@@H]4C(=O)N[C@H](C(C)C)C(=O)N5CCC[C@H]5C(=O)N(C)CC(=O)N(C)[C@@H](C(C)C)C(=O)O[C@@H]4C)c3nc-2c(C(=O)N[C@@H]2C(=O)N[C@H](C(C)C)C(=O)N3CCC[C@H]3C(=O)N(C)CC(=O)N(C)[C@@H](C(C)C)C(=O)O[C@@H]2C)c(N)c1=O` (I: T[dV]P[Sar][NMeV] / II: T[dV]P[Sar][NMeV]; ester I:1-I:C, II:1-II:C; linker I:N-II:N via Actinocin(9to1)), for which the Potency is 1.1 µM (active) in test [1]; 8.47 µM (active) and 2.68 µM (active) in [3]; 12 nM (active) and 21.3 nM (active) in test [4]. For the same compound, the Potency result in test [2], in test [5] and in test [7] was “inactive” in each case.

For `CN1C(=O)c2ccc([N+](=O)[O-])cc2C1=O`, the Potency entry in test [8], in test [9], in test [3], in test [4], in test [5] and in [6] was “inactive” each time. Further, the Potency entry in test [7] is “inactive”. Also, in test [10] (at 92.4 µM (top of the series)), the activity change, positive = activation is 7.36%.

Take `CCCCCCCCCCCC[N+](C)(C)C`: the Potency result in test [1] and in test [5] was “inactive” in each case. Moreover, the Potency is 6.15 µM (active) and 3.47 µM (active) in test [4]; 48.9 µM (active) and 49 µM (active) and 43.6 µM (active) in test [6]; 54.8 µM (active) and 17.4 µM (active) and 54.9 µM (active) in [7].

Regarding `C=C(C)C1CC=C(C)C(OC(C)=O)C1` (centres undefined), the Potency result in [8], in test [3], in test [4], in [5], in [6] and in test [7] was “inactive” each time. Moreover, in test [10] (at 92.4 µM (top of the series)), the activity change, positive = activation was 2.18% and 0.969%.

Turning to `O=S(=O)(O)c1ccc2nc(-c3ccccc3)[nH]c2c1`, the Potency entry in test [8], in test [3], in test [4], in [5], in [6] and in test [7] was “inactive” throughout. For the same compound, the Potency in test [2] was 30.3 µM (active) and 22 µM (active). Further, the activity change, positive = activation was 2.03% in test [10] (at 42.5 µM (top of the series)) and -3.59% in test [10] (at 92.4 µM (top of the series)).

As to `CCCOC(=O)c1cc(O)c(O)c(O)c1`, the Potency entry in test [2], in [3], in test [5], in test [6] and in test [7] was “inactive” each time. For the same compound, the Potency is 48.3 µM (active) and 54.5 µM (active) in test [9]; 38.9 µM (active) in [4]. Moreover, the activity change, positive = activation in test [10] (at 92.4 µM (top of the series)) is -50.8% and -46.2%.

As to `C[N+]1([O-])CCOCC1`, the Potency entry in test [2], in test [9], in [3], in test [4], in [5] and in test [6] was “inactive” in each case. Besides, the Potency result in test [7] was “inactive”. The activity change, positive = activation in test [10] (at 92.4 µM (top of the series)) was -0.0985%.

With `CCCCCCCCCCCCCCCCCl`, in test [8], the activation is 0.196% [at 15.8 µM]. The activity change, negative = cytotoxicity in [2] was 2.02% [at 31.6 µM]; in test [3], 5.56% [at 15.8 µM]. The activity change, positive = activation in test [10] (at 19 µM (top of the series)) was 7.84%. The activity change, negative = cytotoxic in [4] was -2.48% [at 15.8 µM]; in test [6], 12.5% [at 15.8 µM]. For the same compound, in [5], the cytotoxicity was 1.64% [at 15.8 µM]. For the same compound, the cytotoxicity increase in test [7] was 10.8% [at 15.8 µM].

Take `O=C(O)c1cn(-c2ccc(F)cc2)c2cc(N3CCNCC3)c(F)cc2c1=O`: the Potency result in test [8], in test [2], in test [3], in test [4], in test [5] and in test [6] was “inactive” throughout. The Potency result in test [7] is “inactive”.

Turning to `O=C1NCC2(CCN(CCc3ccccc3)CC2)O1`, the Potency result in test [1], in test [3], in test [4], in [5], in test [6] and in [7] was “inactive” throughout.

Consider `CCC(C)(C)C(=O)O[C@H]1C[C@@H](C)C=C2C=C[C@H](C)[C@H](CC[C@@H]3C[C@@H](O)CC(=O)O3)[C@H]21`, for which the Potency entry in [1], in [5] and in test [7] was “inactive” in each case.
